According to the supplement of paper PMC10515830:
Where a name gives a salt, the structure may show the parent alone.

Columns and labels:
Conditions in all cases: 10 µM; exposure time 6 h
[1] = system: Danio rerio larvae (5 dpf); assay: difference in excitability vs DMSO (percentage points); higher = more excitable than DMSO
Procedure, shortened: (§1)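 Wild-type zebrafish larvae at 5 dpf were kept in 96-well plates and exposed for 6 h to 100 µL egg water holding library compound at a final concentration of 10 µM. From 3 h into exposure, the plates were held at 28.5 ℃ and photographed every 6 s through a 3-h programme of moving lines and 100 ms, 400Hz tones. Each behaviour was scored by Z-LaP Tracker, a DeepLabCut model, and averaged over 48 larvae per compound. Every value gives the compound mean minus the vehicle control mean, in percentage points.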

[2] = system: Danio rerio larvae (5 dpf); assay: difference in startle response vs DMSO (percentage points); higher = stronger startle than DMSO
Procedure, shortened: as §1

[3] = system: Danio rerio larvae (5 dpf); assay: difference in activity during first hour vs DMSO (percentage points); higher = more activity than DMSO
Procedure, shortened: as §1

[4] = system: Danio rerio larvae (5 dpf); assay: difference in habituation to acoustic stimuli vs DMSO (percentage points); higher = more habituation than DMSO
Procedure, shortened: as §1

[5] = system: Danio rerio larvae (5 dpf); assay: difference in combined optomotor response to red, green and blue moving lines vs DMSO (percentage points); higher = stronger optomotor response than DMSO
Procedure, shortened: as §1

Compound	difference in excitability [1]	difference in startle response [2]	difference in activity during first hour [3]	difference in habituation to acoustic stimuli [4]	difference [5]
Cn1c(=O)c2nc[nH]c2n(C)c1=O [Theophylline]	4.49	5.34	8.14	4.58	-0.54
Cc1ccsc1C(=CCCN1CCC[C@@H](C(=O)O)C1)c1sccc1C [Tiagabine (hydrochloride)]	6.86	2.66	17.9	5.1	-1.64
CN1C(=O)CC(C)(c2ccccc2)C1=O (stereo not given) [Methsuximide]	-3.21	8.76	7.45	4.76	10.3
C[N+](C)(C)C[C@H](O)CC(=O)[O-] [L-Carnitine]	-2.51	-2.46	8.51	4	3.58
CCOC(=O)C1=C(COCCN)NC(C)=C(C(=O)OC)C1c1ccccc1Cl (stereo not given) [Amlodipine]	4.37	-5.58	1.69	0.668	7.23
CCCc1nc(C)c2c(=O)nc(-c3cc(S(=O)(=O)N4CCN(CC)CC4)ccc3OCC)[nH]n12 [Vardenafil (hydrochloride hydrate)]	4.29	1.36	0.203	5.85	12.9
C#C[C@]1(O)CC[C@H]2[C@@H]3CCC4=CC(=O)CC[C@@H]4[C@H]3C(=C)C[C@@]21CC [Etonogestrel]	12.2	-2.36	0.0241	-5.37	10.4
CO[C@H]1C[C@@H]2CC[C@@H](C)[C@@](O)(O2)C(=O)C(=O)N2CCCC[C@H]2C(=O)O[C@H]([C@H](C)C[C@@H]2CC[C@@H](OCCO)[C@H](OC)C2)CC(=O)[C@H](C)/C=C(\C)[C@@H](O)[C@@H](OC)C(=O)[C@H](C)C[C@H](C)/C=C/C=C/C=C/1C [Everolimus]	1.38	1.06	1.4	-3.73	5.32
COC(=O)[C@H]1[C@H]2C[C@@H]3c4[nH]c5cc(OC)ccc5c4CCN3C[C@H]2C[C@@H](OC(=O)c2cc(OC)c(OC)c(OC)c2)[C@@H]1OC [Reserpine]	24.6	-7.69	9.27	-7.61	-10.4
CN/C(=N\CCSCc1nc[nH]c1C)NC#N [Cimetidine]	-1.49	2.86	11.1	4.18	8.46
Cn1nnc(-c2ccc(-c3ccc(N4C[C@H](COP(=O)(O)O)OC4=O)cc3F)cn2)n1 [Tedizolid Phosphate]	-1.24	8.42	3.68	2.23	0.136
NC(=O)N[C@@H](CCC(=O)O)C(=O)O [N-Carbamyl-L-Glutamic Acid]	5.63	-0.75	17.4	3.65	8.31
NC[C@H]1CC[C@H](C(=O)O)CC1 [Tranexamic Acid]	6.95	8.18	13.1	1.19	10.9
CNNCc1ccc(C(=O)NC(C)C)cc1 [Procarbazine (hydrochloride)]	0.724	-0.558	6.39	-5.35	4.87
CC(=O)OC(C)C[N+](C)(C)C (stereo not drawn) [Acetyl-β-methylcholine (chloride)]	1.77	1.22	3.93	15	1.43
COc1c(N2C[C@@H]3CCCN[C@@H]3C2)c(F)cc2c(=O)c(C(=O)O)cn(C3CC3)c12 [Moxifloxacin (hydrochloride)]	22.9	4.54	5.78	3.51	3.81
Clc1ccc(COC(Cn2ccnc2)c2ccc(Cl)cc2Cl)cc1 (stereo not given) [Econazole (nitrate)]	7.22	-9.26	-22.1	-11.9	-16.9
C=CC(=O)N1CCC[C@@H](n2nc(-c3ccc(Oc4ccccc4)cc3)c3c(N)ncnc32)C1 [Ibrutinib]	14.1	0.877	-6.73	-6.76	9.38
CN(C/C=C/c1ccccc1)Cc1cccc2ccccc12 [Naftifine (hydrochloride)]	11.1	-5.96	-7.66	1	7.26
CCCCC[C@H](O)/C=C/[C@H]1[C@H](O)CC(=O)[C@@H]1CCCCCCC(=O)O [Prostaglandin E1]	15.5	-3.01	-8.7	-1.03	0.226
C[C@H](CS)C(=O)N1CCC[C@H]1C(=O)O [Captopril]	1.66	-4.09	-5.55	-3.07	1.64
CS(=O)(=O)c1cccc(C[C@H](NC(=O)c2c(Cl)cc3c(c2Cl)CCN(C(=O)c2ccc4ccoc4c2)C3)C(=O)O)c1 [Lifitegrast]	5.68	2.04	16.5	0.0295	7.02
CC(C)(C)NC[C@H](O)COc1nsnc1N1CCOCC1 [Timolol (maleate)]	6.66	-3.72	0.276	-0.906	6.47

Compound	difference in excitability [1]	difference in startle response [2]	difference in activity during first hour [3]	difference in habituation to acoustic stimuli [4]	difference [5]
CC(=O)CCCCn1c(=O)c2c(ncn2C)n(C)c1=O [Pentoxifylline]	11.4	2.26	8.3	4.08	6.01
COc1ccc(NC(=O)c2ccc(C(=N)N(C)C)cc2)c(C(=O)Nc2ccc(Cl)cn2)c1 [Betrixaban]	11.6	2.94	2.19	5.98	7.59
CC1(C)O[C@@H]2C[C@H]3[C@@H]4CCC5=CC(=O)C=C[C@]5(C)[C@@]4(F)[C@@H](O)C[C@]3(C)[C@]2(C(=O)CO)O1 [Triamcinolone acetonide]	-3.81	-2.41	12.6	3.46	7.94
NC(=O)c1ncn([C@@H]2O[C@H](CO)[C@@H](O)[C@H]2O)n1 [Ribavirin]	3.64	-0.473	21.8	-4.01	5.68
CN1CCN(CCCN2c3ccccc3Sc3ccc(C(F)(F)F)cc32)CC1 [Trifluoperazine (hydrochloride)]	11.8	-1.73	23.8	-10.9	-0.14
COc1cc2c(cc1OC)CC(=O)N(CCCN(C)C[C@H]1Cc3cc(OC)c(OC)cc31)CC2 [Ivabradine (hydrochloride)]	8.58	0.00664	14.5	-0.807	9.1
COc1ccc2c(O[C@@H]3C[C@H]4C(=O)N[C@]5(C(=O)NS(=O)(=O)C6CC6)C[C@H]5/C=C\CCCCN(C)C(=O)[C@@H]4C3)cc(-c3nc(C(C)C)cs3)nc2c1C [Simeprevir (sodium salt)]	13.8	-3.43	25.2	3.8	8.38
NS(=O)(=O)c1cc2c(cc1Cl)NCNS2(=O)=O [Hydrochlorothiazide]	-7.7	3.06	2.42	1.66	2
COc1ccccc1OCC(O)CO (stereo not given) [Guaifenesin]	1.91	-2.97	10.9	3.83	6.79
CCC(=O)NCC[C@@H]1CCc2ccc3c(c21)CCO3 [Ramelteon]	33	0.219	-13.3	-1.29	6.65
CC(S)C(=O)NCC(=O)O (stereo not given) [Tiopronin]	1.71	-1.91	3.62	-3.05	3.9
O=C(NCC1CCCCN1)c1cc(OCC(F)(F)F)ccc1OCC(F)(F)F (stereo not given) [Flecainide (acetate)]	6.44	-12.4	-19.1	-11	-18.8
C1N2CN3CN1CN(C2)C3 [Methenamine Hippurate]	0.76	5.89	-3.94	9.62	2.94
C[N+](C)(C)CC=O [Betaine Aldehyde (chloride)]	7.5	1.56	10.1	-0.929	4.79
O=C(O)c1cc(/N=N/c2ccc(S(=O)(=O)Nc3ccccn3)cc2)ccc1O [Sulfasalazine]	11.1	2.87	12.9	-2.35	4.25
COC(=O)c1ccc2c(c1)NC(=O)/C2=C(\Nc1ccc(N(C)C(=O)CN2CCN(C)CC2)cc1)c1ccccc1	16.7	-5.51	-11.1	1.6	3.92
CC(N)C12CC3CC(CC(C3)C1)C2 (stereo not given) [Rimantadine (hydrochloride)]	3.64	-0.673	-3.58	3.17	-3.34
Cc1cn([C@H]2C[C@H](N=[N+]=[N-])[C@@H](CO)O2)c(=O)[nH]c1=O [Zidovudine]	4.38	-2.12	0.0973	1.67	6.8
CCC1(c2ccccc2)C(=O)NCNC1=O [Primidone]	3.77	4.38	11.2	-0.65	9.02
CC(=O)O[C@H]1Cc2ccccc2N(C(N)=O)c2ccccc21 [Eslicarbazepine Acetate]	-1.41	-0.316	-0.636	-4.75	-2.32
CN(C)CCCN1c2ccccc2CCc2ccccc21 [Imipramine (hydrochloride)]	14.5	-8.78	-16.4	-11.2	-6.91
CC[C@]1(O)C[C@@H]2CN(CCc3c([nH]c4ccccc34)[C@@](C(=O)OC)(c3cc4c(cc3OC)N(C)[C@H]3[C@@](O)(C(=O)OC)[C@H](OC(C)=O)[C@]5(CC)C=CCN6CC[C@]43[C@@H]65)C2)C1 [Vinblastine (sulfate)]	11.1	-3.06	-6.36	-2.13	-3.97
